Reference: PubChem BioAssay (NCI)
About 83,000 compounds went through this panel and 20% of them were active in at least one assay; those are over-represented in the sample as a whole.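 Plates (96-well) were seeded with cells, treated with compound at one concentration, and incubated for 48 hours before percent growth was determined.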 Values without a mark were called inactive. Calls of active or inactive are those of the source. How the source made its calls: active means growth percent below 10; inactive means the rest.

Legend:
Assay in all cases: NCI-60 one-dose screen, 48 h (100 = growth as untreated, 0 = no growth, -100 = all killed)
K-562 leukemia = settings: 10 µM unless noted
MALME-3M melanoma = settings: 10 µM unless noted
RXF 393 renal = settings: 10 µM unless noted
SF-295 CNS = settings: 10 µM unless noted
M14 melanoma = settings: 10 µM unless noted
SNB-75 CNS = settings: 10 µM unless noted
SNB-19 CNS = settings: 10 µM unless noted
U251 CNS = settings: 10 µM unless noted
SK-MEL-2 melanoma = settings: 10 µM unless noted
A498 renal = settings: 10 µM unless noted
HL-60(TB) leukemia = settings: 10 µM unless noted
CCRF-CEM leukemia = settings: 10 µM unless noted
SR leukemia = settings: 10 µM
OVCAR-8 ovarian = settings: 10 µM unless noted
OVCAR-4 ovarian = settings: 10 µM unless noted
SK-OV-3 ovarian = settings: 10 µM unless noted
IGROV1 ovarian = settings: 10 µM
BT-549 breast = settings: 10 µM
MDA-MB-435 melanoma = settings: 10 µM unless noted
OVCAR-5 ovarian = settings: 10 µM unless noted

Compound	growth (K-562 leukemia)	growth (MALME-3M melanoma)	growth (RXF 393 renal)	growth (SF-295 CNS)	growth (M14 melanoma)	growth (SNB-75 CNS)	growth (SNB-19 CNS)	growth (U251 CNS)	growth (SK-MEL-2 melanoma)	growth (A498 renal)	growth (HL-60(TB) leukemia)	growth (CCRF-CEM leukemia)	growth (SR leukemia)	growth (OVCAR-8 ovarian)	growth (OVCAR-4 ovarian)	growth (SK-OV-3 ovarian)	growth (IGROV1 ovarian)	growth (BT-549 breast)	growth (MDA-MB-435 melanoma)	growth (OVCAR-5 ovarian)
COc1ccc(C(=O)c2ccc([As]=O)cc2)cc1 (stereo not given)	0.914% (active)	-87% (active)	-99.6% (active)	-97.9% (active)	-84% (active)	-97% (active)	-81.4% (active)	-98.1% (active)	-94% (active)	-100% (active)	-47.4% (active)	-25.1% (active)	-23.8% (active)	-84.2% (active)	-91.4% (active)	-99.8% (active)	-29.3% (active)	-99.6% (active)	-80.9% (active)	–
ClCCN(CCCl)C(c1ccccc1)c1ccc(Cl)cc1 (stereo not given)	42.6%	–	88.4%	75.5%	90.4%	81.8%	81.6%	82.6%	–	–	15.1%	15.3%	5.67% (active)	77.7%	96.9%	109%	–	93.7%	–	118%
CC(=O)O[C@H]1C[C@H](O[C@H]2[C@@H](O)C[C@H](O[C@H]3[C@@H](O)C[C@H](O[C@H]4CC[C@@]5(C)C(CCC6C5C[C@@H](O)[C@]5(C)[C@@H](C7=CC(=O)OC7)CC[C@]65O)C4)O[C@@H]3C)O[C@@H]2C)O[C@H](C)[C@H]1O[C@@H]1O[C@H](CO)[C@@H](O)[C@H](O)[C@H]1O (stereo not given in full)	–	-36% (active)	-53.8% (active)	-84% (active)	-77% (active)	-66.1% (active)	–	-100% (active)	–	-19.5% (active)	-46.4% (active)	-23.5% (active)	-31% (active)	-92.6% (active)	-70.4% (active)	-97.4% (active)	7.96% (active)	-91% (active)	-97.9% (active)	-86.1% (active)
CCCC(C)(C)c1ccc2c(c1)OC(C)(C)[C@@H]1CC=C(C)C[C@@H]21	92.3%	93.6%	108%	101%	99.7%	88.2%	–	96.2%	94.7%	83.9%	92.7%	84.2%	95.7%	–	100%	89.2%	95.7%	97.7%	105%	107%
CC(=O)Nc1ccc(Cc2ccc(NC(C)=O)cc2)cc1	112%	103%	89.4%	108%	99.9%	93.4%	121%	101%	125%	129%	49.1%	101%	125%	95.6%	99%	–	116%	117%	106%	90.7%
COc1cc(NCCCCCN=C(N)N)c2ncccc2c1	16.1%	19.6%	–	61.1%	–	47%	37.5%	28.1%	43.3%	89.6%	18.2%	39.8%	33.5%	32.6%	-12.1% (active)	–	23.6%	38.7%	104%	97.3%
O=C(N/N=C/c1ccc([N+](=O)[O-])o1)c1cc([N+](=O)[O-])cc([N+](=O)[O-])c1O	–	122%	102%	104%	102%	83%	–	91.8%	–	79.7%	93.5%	98.3%	70.7%	89.8%	106%	101%	97%	103%	98.3%	114%
NC(=O)C(Cl)Cl	100%	96.6%	–	98.3%	112%	96.4%	99.2%	–	–	106%	80.8%	-19.9% (active)	99.5%	99.9%	105%	109%	102%	111%	103%	101%
CCC(C)(C)O	–	110%	111%	87.7%	107%	92.1%	104%	108%	–	83.1%	86.4%	6.63% (active)	101%	108%	111%	118%	117%	110%	92.3%	90.1%
COC[CH2][Hg][C]#[C][Hg][CH2]COC	96.7%	104%	59.4%	–	–	83%	–	–	41.9%	103%	89.3%	–	8.96% (active)	–	61.2%	96.5%	80.2%	111%	43%	116%
CC(=O)O[C@@H]1C2=C(C)C3(CC3)[C@@](C)(O)C(=O)C2=C[C@@]1(C)CO	1.92% (active)	-69.7% (active)	-89.6% (active)	-3.92% (active)	-48.6% (active)	-85.7% (active)	7.37% (active)	-2.05% (active)	-42.2% (active)	–	-4.61% (active)	10.9%	4.56% (active)	7.82% (active)	–	–	3.81% (active)	-32.6% (active)	-85% (active)	4.7% (active)
O=C1C=CC(=O)C2C1C1(Cl)C(Cl)=C(Cl)C2(Cl)C1(Cl)Cl (stereo not given)	29.2%	49.2%	23.9%	39.5%	44.4%	40.3%	73.8%	60.8%	37%	36.1%	9.38% (active)	60.4%	36.5%	74.3%	58.1%	71%	56.4%	36.4%	3.15% (active)	–
Cc1cccc(N=C2c3cc([N+](=O)[O-])ccc3-c3c2cc([N+](=O)[O-])cc3[N+](=O)[O-])c1	23.1%	–	72.2%	97.8%	69.4%	84.4%	82.5%	40.3%	12.1%	74.5%	46.7%	21.4%	–	64.5%	71.3%	–	–	81.8%	45%	99.4%
CC12CC[C@H](O)C=C1/C(=N/O)CC1C2CCC2(C)C1CC[C@@H]2O (stereo not given in full)	–	80.3%	104%	–	95.7%	79.2%	104%	105%	99.2%	–	–	–	–	107%	–	–	94.4%	85%	90.7%	96.2%
O=C(O)C1(Br)CC12c1ccccc1-c1ccccc12 (stereo not given)	86.6%	100%	99.5%	–	102%	–	104%	–	110%	–	94%	97.4%	88.9%	99.6%	107%	101%	99.7%	94.9%	108%	104%
CO[C@@H]([CH2][Hg][S]C#N)[C@@H]([CH2][Hg][S]C#N)OC	46.5%	104%	57.8%	113%	81.3%	84.5%	–	–	106%	118%	62.9%	42.5%	66.5%	–	95.4%	119%	63.9%	107%	98.7%	107%
COc1ccc(CN2CCN(Cc3ccccc3)CC2)c(O)c1	74.3%	98.4%	105%	99.8%	89.5%	89.8%	104%	95.1%	89.9%	95.5%	91.9%	87.1%	73.5%	98.2%	99.8%	–	91.3%	92%	103%	101%
CCOc1c(Cl)cc(CNC(C)C(O)c2ccccc2)cc1OC (stereo not given)	13.9%	46.9%	67%	48.4%	57.4%	-15.5% (active)	91.6%	34.3%	72.7%	32.9%	20.5%	77.7%	10.8%	–	–	86.3%	66%	72.2%	1.97% (active)	103%
